From PubChem
Shiga toxin inh – Shiga toxin inhibition. Vero cells, Shiga toxin protein synthesis inhibition reporter. inhibition, % at 38.7 µM. 290,000 tested, 9.2% active. AID 2315; in the data active means inhibition mostly above about 28%, no sharp cut-off; inactive means mostly below about 43%
SARS PLP yeast – blocks SARS-CoV papain-like protease in a yeast assay; S. cerevisiae expressing SARS-CoV PLpro, growth rescue; Potency, µM (series often up to 32.9 µM), hits mostly activators; 330,000 tested, 0.19% active; AID 485353; further: nearly all actives have a fitted effect of over 55% in size
CHX counter – affects cycloheximide protein synthesis inhibition readout, counter-screen; cell reporter, cycloheximide protein synthesis inhibition counterscreen; max response, %; 300,000 tested, 12% active; AID 2314; in the data active means max response mostly above about 13%, no sharp cut-off; inactive means mostly below about 14%; further: read at 38.3 µM for the half of the compounds with a filed dose
NS1 inh – inhibitors of influenza NS1 protein function; Potency, µM (top dose mostly 46.1 µM); 270,000 tested, 0.4% active; AID 2326; further: actives are rising curves; nearly all actives have a fitted effect of over 50% in size
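In this qHTS, NS1 from influenza A is expressed in budding yeast, where it slows growth. Cells are switched from glucose to 2% galactose medium (pH 6.0, -URA), treated with compound, and growth recovery is read at OD600.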
Numbers stand for hits; - = inactive; ? = inconclusive; . = no result shown; ! = not confirmed by another sample. Compounds with a hit are over-represented: about 12% of the library has one in this group of screens. Unless noted, the call rests on the fitted dose curve.

SMILES | Shiga toxin inh | SARS PLP yeast | CHX counter | NS1 inh
Cc1[nH]c(C)c(S(=O)(=O)Nc2cccc(Cl)c2C)c1C(=O)N1CCCCC1 | - | - | - | -
CCC(=O)Nc1cc(C(=O)OCc2ccc(C(=O)Oc3ccccc3)cc2)ccc1C | - | - | - | -
Cc1cc(NC(=O)COc2ccc3ccccc3c2)no1 | - | - | 31 | -
Cn1ncc(Cl)c1C(=O)Nc1ccc2c(c1)CCC2 | 77 | - | 44 | -
O=C(Nc1ccc(NC(=O)c2sc3ccccc3c2Cl)cc1)c1ccco1 | - | - | - | -
Cc1ccc(Cl)cc1N1CCN(C(=O)Cc2ccc(-n3c(=O)[nH]c4ccsc4c3=O)cc2)CC1 | - | - | - | -
CCCCNC(=S)Nc1ccccc1F | - | - | - | -
O=Cc1ccc(N2CCCC2)o1 | - | - | - | .
CC(C)c1ccc2nc3sc(C(=O)N4CCc5ccccc5C4)c(N)c3cc2c1 | - | - | 24 | ?
C/C(=N/OC(=O)c1c(-c2c(Cl)cccc2Cl)noc1C)c1cnccn1 | - | - | - | -
COc1ccc(NC(=O)COC(=O)c2c(F)cccc2Cl)cc1OC | 76 | - | 41 | -
Fc1ccccc1OCCSc1ncnc2nc[nH]c12 | 76 | - | 36 | -
O=C(CSCc1ccc([N+](=O)[O-])cc1)NC1CCCCCC1 | - | - | - | -
CN1CCN(CCc2nc3cc(NC(=O)COc4ccc([N+](=O)[O-])cc4)ccc3n2C)CC1 | - | - | - | -
CC(C)N(Cc1ccc(F)cc1)C(=O)c1cc2ccccc2oc1=O | 55 | - | 43 | -
Cc1ccc(C(=O)NC(=S)N2CCN(C)CC2)cc1 | 88 | - | 21 | -
Cn1c(SCC(=O)N2CCCCC2)nc2cccnc21 | - | - | - | -
O=C(NCCOc1ccccc1)C1CCC(=O)N(CCc2ccc(Cl)cc2)C1 (stereo not drawn) | - | - | 19.4 | -
Cc1ccc(NC(=S)NNC(=O)Nc2ccccc2)cc1 | 109 | - | 54 | -
O=C(CCC1CCCN(C(=O)CCCc2ccccc2)C1)N1CCN(c2ccccn2)CC1 (stereo not drawn) | - | - | 22 | -
CCOC(=O)c1c(S(=O)(=O)NCC(=O)Nc2ccccc2OC)c(C)n(C)c1C | - | ? | - | -
COc1ccc(CC(=O)Nc2nc3ccccc3s2)cc1S(=O)(=O)N1CCOCC1 | - | ? | - | -
CCCCOc1ccccc1C(=O)N(Cc1ccco1)C1CCS(=O)(=O)C1 (stereo not drawn) | - | - | - | -
COc1ccc(OCCCCOc2ccccc2Cl)cc1 | - | - | - | -
O=C(CN1CCN(Cc2ccccc2)CC1)Nc1cccc(Cl)c1 | - | - | - | -
SMILES | Shiga toxin inh | SARS PLP yeast | CHX counter | NS1 inh
CCN(CC)S(=O)(=O)c1ccc(S(=O)(=O)Nc2c(C)nn(C)c2C)cc1 | . | - | . | .
C=CCNC(=O)C1CC(=O)N(c2ccc(OCC(=O)Nc3ccc(Cl)cc3)cc2)C1 (stereo not drawn) | - | - | - | -
Cc1ccccc1NC(=O)CN1C(=O)N/C(=C\c2ccccc2OCc2ccc(C(=O)O)cc2)C1=O | - | - | - | -
Cc1cc(C(=O)CSc2nnc(N)s2)c(C)n1C1CC1 | . | - | . | .
N#CCSc1nc2ccccc2o1 | - | - | - | -
O=C(Nc1cccc([N+](=O)[O-])c1)c1ccc2snnc2c1 | - | - | - | -
COC(=O)c1ccnc(SCC(=O)c2ccccc2)c1 | 79 | - | 43 | -
CCCCN=C1NN=C(c2ccc3c(c2)OCCO3)CS1 | - | - | - | .
Cc1ccc(OCCCSc2ncccn2)cc1C | 74 | - | 44 | -
O=c1[nH]c(/C=C/c2ccccn2)nc2ccccc12 | 70 | - | 56 | -
COc1ccc(/C=N/NC(=O)c2ccn[nH]2)cc1COc1ccc(Cl)cc1 | - | - | 31 | -
O=C(Nc1ccc(O)c2c(=O)cc(-c3ccccc3Cl)oc12)c1ccc(F)cc1 | 100! | - | 88! | -
Cc1ccnc(NC(=O)c2c(O)c3ccccc3n(C)c2=O)c1 | 71.2 | - | 50.6 | -
Cc1cc(C(=O)N2CCc3ccccc3C2)n[nH]1 | 53.3 | - | 23.8 | -
CC(C)(C)c1ccc(C(=O)COC(=O)CN2C(=O)NC3(CCCC3)C2=O)cc1 | - | - | - | -
CC[C@H](C)[C@H](NC(=O)[C@H](CC(=O)O)NC(=O)[C@H](CC(C)C)NC(=O)[C@H](Cc1cnc[nH]1)NC(=O)[C@H](C)NC(=O)[C@H](Cc1ccccc1)NC(=O)[C@H](Cc1ccc(O)cc1)NC(=O)[C@@H](NC(=O)[C@H](C)NC(=O)[C@H](CCC(=O)O)NC(=O)[C@H](CCCCN)NC(=O)[C@H](CC(=O)O)NC(=O)[C@H](CCSC)NC(=O)[C@H](CC(C)C)NC(C)=O)C(C)C)C(=O)N[C@H](C(=O)N[C@@H](Cc1c[nH]c2ccccc12)C(=O)O)[C@@H](C)CC | - | . | - | .
O=C(Oc1ccc(Cl)cc1)N1CCOCC1 | 27 | - | 16 | -
Cc1ccc(S(=O)(=O)CCC(=O)NCCN2C(=O)S/C(=C/c3ccc(F)cc3)C2=O)cc1 | - | - | 16 | -
CCOC(=O)N1CCN(C(=O)c2cc(COc3cccc(C(F)(F)F)c3)on2)CC1 | 60 | - | 46 | -
COc1ccc(CN2C(=O)/C(=C/c3ccc(-c4ccc(Cl)c(C(=O)O)c4)o3)SC2=S)cc1 | - | - | - | .
CS(=O)(=O)N1CCC(Oc2ccccc2C(=O)NC(C2CC2)C2CC2)CC1 | 44.9 | - | - | -
C/C(=N/NC(=O)c1ccc(Br)o1)c1ccncc1 | 60 | - | 74 | -
CC(NC(=O)c1ccco1)c1ccc(-n2ccnc2)cc1 (stereo not drawn) | . | - | . | .
O=C(N/N=C/c1cccs1)c1cncc(Br)c1 | - | - | - | .
CCN(CC)CCOC(=O)/C=C/c1ccccc1 | - | - | - | -
SMILES | Shiga toxin inh | SARS PLP yeast | CHX counter | NS1 inh
COC(=O)/C=C/c1ccc(C(=O)NCC(=O)N[C@@H](CCC(=O)OC)C(=O)N[C@@H](CC(C)C)C(N)=O)cc1 | - | . | - | .
Cc1noc(C)c1COc1ccc(C(=O)OCC(=O)c2ccc3c(c2)OCCO3)cc1 | - | - | - | -
CC1CCN(C(=O)Cn2nnc(-c3ccc(N)cc3)n2)CC1 | - | - | - | -
COc1ccc(CNc2nc3ccccc3n2C)c(OC)c1 | 82 | - | 40 | -
O=C(Nc1cccc(F)c1)c1ccc(-c2ccccc2Cl)o1 | 105 | - | 66 | -
O=C(Nc1ncccn1)c1ccc([N+](=O)[O-])o1 | 64 | - | 52 | .
Cc1ccnc(NC(=S)NC(=O)/C=C/c2ccccc2)c1 | 61 | - | 32 | -
O=C1CC(c2cccnc2)=NN1c1ccccc1 | - | ? | - | .
Nc1ncnc2c1ncn2[C@H]1O[C@@H](C(=O)OCCO)[C@@H](O)[C@H]1O | . | . | . | -
Cc1ccc2c(c1)CCCN2CC(=O)N(C)c1c(N)n(Cc2ccccc2)c(=O)[nH]c1=O | . | - | . | .
CCOc1ccccc1-c1nc(-c2ccc(NC(=O)c3ccc(Br)o3)cc2)no1 | - | - | 44.3 | -
COC(=O)c1cc(NC(=O)CC2C(=O)NCCN2C(=O)c2ccccc2)cc(C(=O)OC)c1 (stereo not drawn) | - | - | - | -
Cc1ccc(-c2nc(N/N=C/c3cccc([N+](=O)[O-])c3)c3ccccc3n2)cc1 | - | - | - | -
CCOc1ccccc1NC(=O)Nc1ccsc1C(=O)OC | 36 | - | 22 | -
O=C(Nc1cc(N2CCOCC2)ncn1)c1ccccc1 | - | - | 15.7 | -
O=C(/C=C/c1ccccc1)Oc1cccc2cccnc12 | - | - | - | -
O=C(COc1ccccc1)Nc1cccc(-c2cn3cccnc3n2)c1 | - | - | - | -
